This is an account of results in ChEMBL document CHEMBL1961873, “Compounds: GSK PKIS; Assays: Nanosyn kinase panel” (2012).

A word on the inhibition: it is the relative decrease from the control value, in per cent.

Experiment [1] concerns Epidermal growth factor receptor (Homo sapiens), P00533 [T790M]. To be noted: at 1 µM.
The subject of experiment [2] is Epidermal growth factor receptor (Homo sapiens), P00533 [L858R,T790M]. To be noted: at 0.1 µM.
Experiment [3] shares this test system. Particulars: at 1 µM.
Experiment [4] has as its target Ephrin type-A receptor 2 (Homo sapiens) (UniProt P29317). Particulars: at 0.1 µM.
For experiment [5] the target is unchanged. To be noted: at 1 µM.
The target of experiment [6] is T1, Ephrin type-A receptor 3 (Homo sapiens) (UniProt P29320).
T1 sequence (whole entry): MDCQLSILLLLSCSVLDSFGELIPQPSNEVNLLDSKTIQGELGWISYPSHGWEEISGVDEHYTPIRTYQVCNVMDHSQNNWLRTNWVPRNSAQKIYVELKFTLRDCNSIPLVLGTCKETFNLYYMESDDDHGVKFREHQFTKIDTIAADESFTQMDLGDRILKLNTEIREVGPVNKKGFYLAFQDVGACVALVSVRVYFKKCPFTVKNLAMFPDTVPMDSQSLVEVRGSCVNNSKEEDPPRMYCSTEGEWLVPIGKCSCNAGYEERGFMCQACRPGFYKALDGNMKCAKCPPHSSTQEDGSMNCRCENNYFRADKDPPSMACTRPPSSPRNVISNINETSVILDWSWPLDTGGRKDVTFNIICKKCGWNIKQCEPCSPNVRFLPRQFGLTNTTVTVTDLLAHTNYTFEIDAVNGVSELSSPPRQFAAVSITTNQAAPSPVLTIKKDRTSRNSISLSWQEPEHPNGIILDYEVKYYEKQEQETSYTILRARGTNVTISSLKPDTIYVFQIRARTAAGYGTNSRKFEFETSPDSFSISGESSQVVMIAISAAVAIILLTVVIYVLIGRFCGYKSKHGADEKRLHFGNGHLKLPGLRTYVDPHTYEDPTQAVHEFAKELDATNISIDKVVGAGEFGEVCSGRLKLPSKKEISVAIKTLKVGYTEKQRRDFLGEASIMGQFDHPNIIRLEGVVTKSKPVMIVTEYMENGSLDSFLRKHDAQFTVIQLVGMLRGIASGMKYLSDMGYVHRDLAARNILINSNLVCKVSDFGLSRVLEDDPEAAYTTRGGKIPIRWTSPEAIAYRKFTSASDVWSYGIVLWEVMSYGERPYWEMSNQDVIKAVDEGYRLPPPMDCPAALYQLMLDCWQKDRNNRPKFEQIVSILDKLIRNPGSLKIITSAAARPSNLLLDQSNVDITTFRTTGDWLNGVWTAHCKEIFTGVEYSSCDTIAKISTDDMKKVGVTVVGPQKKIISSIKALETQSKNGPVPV
To be noted: at 0.1 µM.

Experiment [7] deals with T1, Ephrin type-A receptor 3 (Homo sapiens). Particulars: at 1 µM.
Experiment [8] addresses Ephrin type-A receptor 4 (Homo sapiens) (UniProt P54764). Particulars: at 0.1 µM.
Experiment [9] has the same target. To be noted: at 1 µM.
Experiment [10] addresses T2, Ephrin type-B receptor 2 (Homo sapiens) (UniProt P29323).
T2 sequence (whole entry): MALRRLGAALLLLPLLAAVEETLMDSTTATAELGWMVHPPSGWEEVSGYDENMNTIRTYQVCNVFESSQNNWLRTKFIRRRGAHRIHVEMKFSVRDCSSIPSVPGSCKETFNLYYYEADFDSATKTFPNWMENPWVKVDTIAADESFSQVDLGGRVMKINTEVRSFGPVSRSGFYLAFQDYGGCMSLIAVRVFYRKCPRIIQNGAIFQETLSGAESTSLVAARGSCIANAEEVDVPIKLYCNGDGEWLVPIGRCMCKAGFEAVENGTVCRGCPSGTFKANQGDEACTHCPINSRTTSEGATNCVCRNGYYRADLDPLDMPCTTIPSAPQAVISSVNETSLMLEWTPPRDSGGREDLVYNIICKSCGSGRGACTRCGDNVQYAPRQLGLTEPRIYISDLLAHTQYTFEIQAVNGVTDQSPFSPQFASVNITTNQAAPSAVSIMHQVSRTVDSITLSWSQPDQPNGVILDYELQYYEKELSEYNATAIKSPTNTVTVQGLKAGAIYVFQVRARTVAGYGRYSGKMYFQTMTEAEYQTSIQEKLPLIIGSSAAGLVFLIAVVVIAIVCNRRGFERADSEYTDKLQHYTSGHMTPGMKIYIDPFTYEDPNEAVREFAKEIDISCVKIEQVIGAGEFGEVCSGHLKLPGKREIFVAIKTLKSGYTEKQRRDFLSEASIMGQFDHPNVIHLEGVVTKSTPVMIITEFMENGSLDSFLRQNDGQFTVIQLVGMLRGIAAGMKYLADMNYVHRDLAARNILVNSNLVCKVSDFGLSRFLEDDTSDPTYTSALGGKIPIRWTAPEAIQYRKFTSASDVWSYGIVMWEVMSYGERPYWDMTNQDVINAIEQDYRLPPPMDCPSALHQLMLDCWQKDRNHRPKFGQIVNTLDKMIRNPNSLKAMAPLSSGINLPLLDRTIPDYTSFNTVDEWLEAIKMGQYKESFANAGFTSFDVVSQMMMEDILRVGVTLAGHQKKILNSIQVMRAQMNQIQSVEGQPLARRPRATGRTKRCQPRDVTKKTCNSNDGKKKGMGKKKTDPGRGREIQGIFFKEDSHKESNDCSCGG
To be noted: at 0.1 µM.

The target of experiment [11] is T2, Ephrin type-B receptor 2 (Homo sapiens). Particulars: at 1 µM.
For experiment [12], the target named is T3, Ephrin type-B receptor 3 (Homo sapiens) (UniProt P54753).
T3 sequence (whole entry): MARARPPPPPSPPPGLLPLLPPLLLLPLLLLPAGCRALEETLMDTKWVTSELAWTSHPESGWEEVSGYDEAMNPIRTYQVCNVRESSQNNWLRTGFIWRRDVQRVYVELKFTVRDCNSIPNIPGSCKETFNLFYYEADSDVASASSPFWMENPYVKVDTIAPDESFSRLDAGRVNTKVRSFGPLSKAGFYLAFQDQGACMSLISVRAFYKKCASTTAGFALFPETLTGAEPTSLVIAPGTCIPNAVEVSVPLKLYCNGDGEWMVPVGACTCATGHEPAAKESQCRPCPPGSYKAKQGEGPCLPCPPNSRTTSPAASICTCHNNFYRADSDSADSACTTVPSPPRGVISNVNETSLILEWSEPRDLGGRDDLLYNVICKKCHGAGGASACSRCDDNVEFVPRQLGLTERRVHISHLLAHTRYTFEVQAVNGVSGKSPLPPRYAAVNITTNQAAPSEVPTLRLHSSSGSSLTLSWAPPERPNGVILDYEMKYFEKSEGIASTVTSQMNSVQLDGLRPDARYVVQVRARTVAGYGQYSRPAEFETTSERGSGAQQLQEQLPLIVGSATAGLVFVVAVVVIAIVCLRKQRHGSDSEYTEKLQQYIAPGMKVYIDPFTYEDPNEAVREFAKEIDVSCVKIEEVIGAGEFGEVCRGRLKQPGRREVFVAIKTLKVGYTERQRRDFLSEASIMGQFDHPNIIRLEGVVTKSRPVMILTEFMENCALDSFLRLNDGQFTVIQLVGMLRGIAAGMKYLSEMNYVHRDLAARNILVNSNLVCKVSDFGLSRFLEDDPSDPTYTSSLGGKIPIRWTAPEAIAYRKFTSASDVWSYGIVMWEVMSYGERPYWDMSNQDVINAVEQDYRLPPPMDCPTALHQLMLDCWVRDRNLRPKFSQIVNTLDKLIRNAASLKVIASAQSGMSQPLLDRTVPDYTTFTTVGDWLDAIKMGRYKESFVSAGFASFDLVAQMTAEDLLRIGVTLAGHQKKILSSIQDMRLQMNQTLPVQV
To be noted: at 0.1 µM.

The target of experiment [13] is T3, Ephrin type-B receptor 3 (Homo sapiens). To be noted: at 1 µM.
For experiment [14], the target named is T4, Ephrin type-B receptor 4 (Homo sapiens) (UniProt P54760).
T4 sequence (whole entry): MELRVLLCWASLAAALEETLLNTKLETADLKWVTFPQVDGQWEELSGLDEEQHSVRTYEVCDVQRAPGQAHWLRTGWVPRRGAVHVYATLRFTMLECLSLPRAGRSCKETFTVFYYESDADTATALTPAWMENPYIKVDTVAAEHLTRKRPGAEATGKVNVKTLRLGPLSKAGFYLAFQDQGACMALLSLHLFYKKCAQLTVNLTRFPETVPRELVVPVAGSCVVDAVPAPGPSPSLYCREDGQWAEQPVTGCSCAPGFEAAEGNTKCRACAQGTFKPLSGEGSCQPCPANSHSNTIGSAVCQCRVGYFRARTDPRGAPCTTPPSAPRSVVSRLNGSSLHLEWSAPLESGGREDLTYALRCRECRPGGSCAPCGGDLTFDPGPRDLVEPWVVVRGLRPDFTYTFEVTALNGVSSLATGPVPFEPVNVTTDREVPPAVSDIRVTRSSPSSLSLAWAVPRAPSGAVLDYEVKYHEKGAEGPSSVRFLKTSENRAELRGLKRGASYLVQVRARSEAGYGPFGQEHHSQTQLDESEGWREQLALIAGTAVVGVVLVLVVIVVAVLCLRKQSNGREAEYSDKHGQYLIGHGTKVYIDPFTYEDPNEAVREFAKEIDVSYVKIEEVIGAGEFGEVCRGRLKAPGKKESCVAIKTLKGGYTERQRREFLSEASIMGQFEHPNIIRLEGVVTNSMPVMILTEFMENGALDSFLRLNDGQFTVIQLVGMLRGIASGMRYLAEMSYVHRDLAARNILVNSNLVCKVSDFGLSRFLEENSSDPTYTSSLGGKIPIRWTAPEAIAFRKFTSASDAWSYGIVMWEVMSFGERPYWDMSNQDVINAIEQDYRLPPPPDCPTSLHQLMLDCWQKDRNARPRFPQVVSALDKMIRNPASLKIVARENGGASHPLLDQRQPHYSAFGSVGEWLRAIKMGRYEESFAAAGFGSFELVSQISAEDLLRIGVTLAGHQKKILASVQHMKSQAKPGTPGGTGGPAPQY
To be noted: at 0.1 µM.

In experiment [15] the target is T4, Ephrin type-B receptor 4 (Homo sapiens). To be noted: at 1 µM.
For experiment [16], the target named is Receptor tyrosine-protein kinase erbB-2 (Homo sapiens) (UniProt P04626). Particulars: at 0.1 µM.
Chain of Receptor tyrosine-protein kinase erbB-2 (Homo sapiens) (P04626 whole entry): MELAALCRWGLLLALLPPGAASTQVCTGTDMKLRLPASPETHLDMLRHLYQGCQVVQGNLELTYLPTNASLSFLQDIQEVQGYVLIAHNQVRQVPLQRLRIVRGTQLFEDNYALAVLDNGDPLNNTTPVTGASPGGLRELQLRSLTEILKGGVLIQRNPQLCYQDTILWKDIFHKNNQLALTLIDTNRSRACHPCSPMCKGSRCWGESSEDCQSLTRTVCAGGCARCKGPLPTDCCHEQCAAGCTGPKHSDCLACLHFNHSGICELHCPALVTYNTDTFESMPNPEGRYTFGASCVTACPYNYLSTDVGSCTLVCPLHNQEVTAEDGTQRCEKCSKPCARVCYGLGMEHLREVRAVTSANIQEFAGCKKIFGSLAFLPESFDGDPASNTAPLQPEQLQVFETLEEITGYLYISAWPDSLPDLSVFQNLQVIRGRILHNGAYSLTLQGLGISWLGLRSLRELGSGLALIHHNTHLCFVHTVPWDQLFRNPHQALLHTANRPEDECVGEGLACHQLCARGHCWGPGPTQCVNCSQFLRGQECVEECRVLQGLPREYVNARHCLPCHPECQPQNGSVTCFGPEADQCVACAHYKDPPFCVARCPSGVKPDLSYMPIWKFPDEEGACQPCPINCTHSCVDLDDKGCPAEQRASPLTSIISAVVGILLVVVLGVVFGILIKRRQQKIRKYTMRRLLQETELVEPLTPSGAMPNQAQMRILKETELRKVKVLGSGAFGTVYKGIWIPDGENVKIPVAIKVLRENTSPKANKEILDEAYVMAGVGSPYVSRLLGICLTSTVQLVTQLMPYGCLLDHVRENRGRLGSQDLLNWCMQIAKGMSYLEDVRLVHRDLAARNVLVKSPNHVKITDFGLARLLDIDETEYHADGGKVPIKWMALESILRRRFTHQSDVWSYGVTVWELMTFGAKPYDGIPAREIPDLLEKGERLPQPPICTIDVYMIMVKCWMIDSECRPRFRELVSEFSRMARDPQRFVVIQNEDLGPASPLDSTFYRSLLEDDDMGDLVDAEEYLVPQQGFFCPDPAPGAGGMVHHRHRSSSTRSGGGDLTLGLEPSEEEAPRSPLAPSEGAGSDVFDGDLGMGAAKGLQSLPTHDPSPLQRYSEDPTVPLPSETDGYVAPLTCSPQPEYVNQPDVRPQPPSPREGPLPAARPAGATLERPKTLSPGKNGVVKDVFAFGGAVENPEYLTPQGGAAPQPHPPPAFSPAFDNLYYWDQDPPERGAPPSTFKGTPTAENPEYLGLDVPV
For experiment [17] the target is unchanged. Particulars: at 1 µM.
The target in experiment [18] is Receptor tyrosine-protein kinase erbB-4 (Homo sapiens) (UniProt Q15303). Particulars: at 0.1 µM.
The target is the same in experiment [19]. Particulars: at 1 µM.
The target in experiment [20] is Tyrosine-protein kinase Fer (Homo sapiens) (UniProt P16591). To be noted: at 0.1 µM.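 Note: reported figures are averaged percent inhibition of FER.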
Chain of Tyrosine-protein kinase Fer (Homo sapiens) (P16591 whole entry, looked up): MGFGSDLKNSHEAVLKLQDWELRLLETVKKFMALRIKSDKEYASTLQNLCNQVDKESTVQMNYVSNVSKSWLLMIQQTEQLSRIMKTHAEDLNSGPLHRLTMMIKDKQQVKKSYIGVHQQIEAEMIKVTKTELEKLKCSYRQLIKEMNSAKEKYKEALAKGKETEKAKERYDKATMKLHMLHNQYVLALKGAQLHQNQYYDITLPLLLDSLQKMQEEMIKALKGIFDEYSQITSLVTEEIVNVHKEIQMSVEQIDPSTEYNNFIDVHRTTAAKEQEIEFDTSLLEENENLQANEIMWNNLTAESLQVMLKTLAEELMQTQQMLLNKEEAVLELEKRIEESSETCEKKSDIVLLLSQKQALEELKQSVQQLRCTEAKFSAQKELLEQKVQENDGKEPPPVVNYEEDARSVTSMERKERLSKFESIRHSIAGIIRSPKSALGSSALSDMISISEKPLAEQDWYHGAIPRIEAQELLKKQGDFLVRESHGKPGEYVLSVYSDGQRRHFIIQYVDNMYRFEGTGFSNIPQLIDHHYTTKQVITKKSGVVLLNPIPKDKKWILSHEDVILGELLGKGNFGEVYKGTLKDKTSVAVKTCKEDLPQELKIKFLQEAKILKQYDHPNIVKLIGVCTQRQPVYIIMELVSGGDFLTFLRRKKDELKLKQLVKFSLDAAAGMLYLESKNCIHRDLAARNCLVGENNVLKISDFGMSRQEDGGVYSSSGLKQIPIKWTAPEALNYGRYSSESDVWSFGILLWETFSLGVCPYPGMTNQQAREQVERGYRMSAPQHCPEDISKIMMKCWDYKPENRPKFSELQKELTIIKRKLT

Chain of Epidermal growth factor receptor (Homo sapiens), P00533 [L858R,T790M] (P00533 whole entry T790M/L858R, looked up): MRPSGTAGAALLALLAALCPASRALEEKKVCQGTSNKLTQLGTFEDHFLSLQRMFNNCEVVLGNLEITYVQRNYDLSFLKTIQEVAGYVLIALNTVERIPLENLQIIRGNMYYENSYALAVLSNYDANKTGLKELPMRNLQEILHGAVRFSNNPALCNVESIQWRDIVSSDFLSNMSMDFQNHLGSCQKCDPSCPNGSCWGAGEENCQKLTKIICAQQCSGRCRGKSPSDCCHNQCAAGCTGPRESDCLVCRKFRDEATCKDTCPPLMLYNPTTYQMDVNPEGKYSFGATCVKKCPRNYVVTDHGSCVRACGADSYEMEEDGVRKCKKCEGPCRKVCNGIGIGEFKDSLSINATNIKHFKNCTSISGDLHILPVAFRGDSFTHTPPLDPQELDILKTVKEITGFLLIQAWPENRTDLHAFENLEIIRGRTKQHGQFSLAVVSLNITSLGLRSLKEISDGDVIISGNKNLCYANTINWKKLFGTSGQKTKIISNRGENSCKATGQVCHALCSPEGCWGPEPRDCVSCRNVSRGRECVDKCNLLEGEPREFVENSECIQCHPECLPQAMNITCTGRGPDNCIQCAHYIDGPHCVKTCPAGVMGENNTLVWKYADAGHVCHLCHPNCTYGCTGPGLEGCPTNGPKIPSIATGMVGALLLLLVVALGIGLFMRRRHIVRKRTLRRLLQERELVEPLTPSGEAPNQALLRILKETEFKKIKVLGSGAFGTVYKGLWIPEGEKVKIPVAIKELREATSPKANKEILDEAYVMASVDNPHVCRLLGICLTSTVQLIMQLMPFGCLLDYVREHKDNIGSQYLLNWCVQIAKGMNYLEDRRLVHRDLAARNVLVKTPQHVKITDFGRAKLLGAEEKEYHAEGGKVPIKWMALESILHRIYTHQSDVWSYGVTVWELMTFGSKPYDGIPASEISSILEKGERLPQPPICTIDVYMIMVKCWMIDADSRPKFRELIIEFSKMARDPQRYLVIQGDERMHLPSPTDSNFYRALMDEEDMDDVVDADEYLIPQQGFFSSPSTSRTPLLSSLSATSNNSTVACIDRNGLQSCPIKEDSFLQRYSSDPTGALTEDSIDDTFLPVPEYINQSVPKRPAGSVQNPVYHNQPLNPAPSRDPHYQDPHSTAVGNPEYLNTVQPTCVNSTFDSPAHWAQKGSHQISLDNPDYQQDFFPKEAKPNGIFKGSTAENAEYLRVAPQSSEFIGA
Chain of Ephrin type-A receptor 4 (Homo sapiens) (P54764 whole entry): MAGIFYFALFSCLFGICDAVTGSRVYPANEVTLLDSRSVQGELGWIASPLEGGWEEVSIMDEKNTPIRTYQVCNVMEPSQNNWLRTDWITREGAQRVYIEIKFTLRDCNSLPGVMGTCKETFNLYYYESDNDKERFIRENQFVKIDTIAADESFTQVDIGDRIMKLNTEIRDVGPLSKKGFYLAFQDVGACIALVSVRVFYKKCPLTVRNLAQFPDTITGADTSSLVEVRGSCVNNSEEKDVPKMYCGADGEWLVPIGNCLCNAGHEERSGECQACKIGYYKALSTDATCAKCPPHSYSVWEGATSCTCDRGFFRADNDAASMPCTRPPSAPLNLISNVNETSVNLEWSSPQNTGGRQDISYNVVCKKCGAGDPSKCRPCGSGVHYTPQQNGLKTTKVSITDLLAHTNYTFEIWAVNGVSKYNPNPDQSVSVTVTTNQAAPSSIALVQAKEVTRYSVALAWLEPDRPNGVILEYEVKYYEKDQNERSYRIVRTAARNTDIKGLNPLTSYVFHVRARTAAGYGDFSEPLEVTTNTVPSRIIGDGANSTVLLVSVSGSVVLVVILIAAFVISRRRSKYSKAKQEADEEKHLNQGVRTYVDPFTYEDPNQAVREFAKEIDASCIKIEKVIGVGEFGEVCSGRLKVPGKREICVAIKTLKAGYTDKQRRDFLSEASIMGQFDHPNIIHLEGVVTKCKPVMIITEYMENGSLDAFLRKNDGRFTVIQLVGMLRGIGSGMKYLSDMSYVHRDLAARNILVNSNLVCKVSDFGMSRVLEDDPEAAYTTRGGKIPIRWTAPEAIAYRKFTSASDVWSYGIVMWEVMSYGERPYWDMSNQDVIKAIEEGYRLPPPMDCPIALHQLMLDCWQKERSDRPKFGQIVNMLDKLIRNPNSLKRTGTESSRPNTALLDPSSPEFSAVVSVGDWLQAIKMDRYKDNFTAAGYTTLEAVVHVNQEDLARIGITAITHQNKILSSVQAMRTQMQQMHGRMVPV

As for `NCc1ccc(-n2c(-c3nonc3N)nc3cnccc32)cc1`, the inhibition in experiment [1] amounted to 3.16%; in experiment [2] it was 4.81%; in experiment [3] it was 5.05%; in [4], 0.49%; in [5], 0.85%; in [6], 7%. Moreover, the inhibition in [7] is 4.64%; in experiment [8], 9.54%; in [9], 5.62%; in [10] it was 6.63%; in [11] it was 8.48%; in experiment [12], 7.61%. Further, the inhibition worked out at 3.86% in experiment [13]; 2.23% in experiment [14]; 1.42% in [15]; 2.39% in [16]; 2.56% in [17]; 16.3% in experiment [18]. In addition, the inhibition in experiment [19] amounted to 18%; in experiment [20], 3.01%.
Turning to `C[C@@H](Oc1cc(-n2cnc3ccc(OC4CCN(C)CC4)cc32)sc1C(N)=O)c1ccccc1Cl`, the inhibition is 1.48% in [1]; 1.1% in experiment [2]; 6.15% in experiment [3]; -2.62% in experiment [4]; -3.66% in experiment [5]; -0.17% in [6]. The inhibition in experiment [7] was -0.53%; in experiment [8] it was 7.06%; in [9], 9.83%; in experiment [10], 7.8%; in [11], 7.99%; in experiment [12], -1.42%. The inhibition in experiment [13] was -0.38%; in experiment [14], -3.06%; in experiment [15] it was -1.28%; in experiment [16], 2.36%; in experiment [17] it was 2.65%; in experiment [18] it was 1.1%. The inhibition in experiment [19] stood at 6.83%; in experiment [20], 3.05%.
For `Cc1ccc(NC(=O)c2ccoc2)cc1-c1ccc(C(=O)NCC2CC2)cc1`, the inhibition in experiment [1] is 0.9%; in experiment [2] it was 2.36%; in experiment [3], 1.46%; in [4], 0.92%; in experiment [5], -0.44%; in experiment [6], 1.99%. The inhibition in experiment [7] was determined as 2.02%; in experiment [8], 5.05%; in experiment [9], 6.13%; in experiment [10] it was 2.46%; in experiment [11], 5.88%; in [12], 3.21%. Further, the inhibition in [13] was 3.35%; in experiment [14], 0.88%; in experiment [15] it was 0.82%; in [16] it was 5.47%; in experiment [17] it was 5.7%; in experiment [18] it was 8.06%. The inhibition in experiment [19] came to 10.6%; in experiment [20] it was 0.47%.
